PubChem BioAssay (NCI)
About 79,000 compounds went through this panel and 15% of them were active in at least one assay; those are over-represented in the sample as a whole. Active and inactive are the calls of the source. No stated cut-off is given here; in the data, active means growth inhibition above about 70%; inactive means the rest.

Columns and labels:
[1] = NCI Yeast Anticancer Drug Screen. Data for the rad52 strain (AID 147);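 further: 0% = growth of vehicle-treated control cultures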; details: S. cerevisiae rad52 mutant growth inhibition, active compounds read high
Method in brief: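 DNA repair-defective yeast; compound exposure; growth scored against vehicle controls.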

[2] = NCI Yeast Anticancer Drug Screen. Data for the wt1 strain (AID 149);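 further: 0% = growth of vehicle-treated wt1 cultures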; details: S. cerevisiae wt1 strain (SPY 50644) growth inhibition, active compounds read high
Method in brief: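 Compounds are added to wt1 yeast cultures. Growth is then measured. Inhibition is expressed relative to vehicle-treated controls.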

[3] = NCI Yeast Anticancer Drug Screen. Data for the rad50EPP+ strain (AID 151);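 further: 0% = growth of vehicle-treated control cultures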; details: S. cerevisiae rad50 mutant strain, active compounds read high
Method in brief: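 rad50EPP+ yeast treated with test compounds. Readout: growth vs vehicle control.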

[4] = NCI Yeast Anticancer Drug Screen. Data for the mec2-1 strain (AID 157); details: S. cerevisiae mec2-1 strain, active compounds read high
Method in brief: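 Growth inhibition is read against vehicle-treated controls after compound exposure of the mec2-1 yeast strain, which is defective in DNA damage repair or cell cycle control.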

[5] = NCI Yeast Anticancer Drug Screen. Data for the rad14 strain (AID 159);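 further: 0% = growth of vehicle-treated control cultures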; details: S. cerevisiae rad14 strain growth inhibition, active compounds read high
Method in brief: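 A mutant yeast strain defective in DNA damage repair is treated with compound; inhibition of its growth is scored against untreated, vehicle-exposed cultures.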

[6] = NCI Yeast Anticancer Drug Screen. Data for the sgs1 mgt1 strain (AID 161);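 further: 0% = growth of cultures given vehicle only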; details: S. cerevisiae sgs1 mgt1 strain, active compounds read high
Method in brief: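 Yeast cells carrying a defined DNA-repair defect were exposed to test compounds. Growth inhibition was measured relative to vehicle-treated controls.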

[7] = NCI Yeast Anticancer Drug Screen. Data for the CLN2oe strain (AID 163);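 further: 0% = growth of vehicle-only control cultures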; details: S. cerevisiae CLN2oe strain, active compounds read high
Method in brief: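 Compound-treated yeast; growth vs vehicle ctrl = % inhibition. Genetically altered strain (cell-cycle control).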

[8] = NCI Yeast Anticancer Drug Screen. Data for the cln2 rad14 strain (AID 165);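 further: 0% = growth equal to vehicle treated cultures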; details: S. cerevisiae cln2 rad14 strain, active compounds read high
Method in brief: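 Growth inhibition, relative to vehicle-treated controls, is the read-out. The test organism is a yeast strain with defined genetic alterations, cln2 rad14.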

[9] = NCI Yeast Anticancer Drug Screen. Data for the bub3 strain (AID 167); details: S. cerevisiae bub3 mutant strain, active compounds read high
Method in brief: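 Steps: expose the mutant yeast strain to compound; grow alongside vehicle-treated cultures; measure growth; express inhibition against the vehicle cultures.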

[10] = NCI Yeast Anticancer Drug Screen. Data for the wt2 strain (AID 169);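 further: 0% = growth of vehicle-treated yeast cultures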; details: S. cerevisiae wt2 strain growth inhibition, active compounds read high
Method in brief: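 Compound exposure of yeast; growth compared with vehicle controls; inhibition reported.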

[11] = NCI Yeast Anticancer Drug Screen. Data for the mlh1 strain (AID 171);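 further: 0% = growth of vehicle-treated control cultures of the same strain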; details: S. cerevisiae mlh1 strain growth inhibition, active compounds read high
Method in brief: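 Compounds are applied to a genetically altered yeast strain, and its growth is compared with that of vehicle-treated cultures to give percent inhibition.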

[12] = NCI Yeast Anticancer Drug Screen. Data for the sgs1 strain (AID 173);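 further: 0% = growth of vehicle-only control cultures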; details: S. cerevisiae sgs1 mutant, active compounds read high
Method in brief: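 Compounds applied to genetically altered yeast; growth compared with vehicle-treated cultures to give % inhibition.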

[13] = at 5.0 µM (retest, dose inferred, filed as 0.5)
[14] = at 50.0 µM (retest, dose inferred, filed as 5.0)

Measured: growth inhibition

COc1ccc(SCc2cc(OC)ccc2OC)cc1
inactive: [1]; at 1.2 µM 0% | [1]; at 3.7 µM 2% | [1]; at 11.0 µM 4% | [1]; at 33.0 µM 3% | [1]; at 100.0 µM 3% | [2]; at 1.2 µM -4% | [2]; at 3.7 µM -4% | [2]; at 11.0 µM -5% | [2]; at 33.0 µM -6% | [2]; at 100.0 µM -1% | [3]; at 1.2 µM 15% | [3]; at 3.7 µM 18% | [3]; at 11.0 µM 27% | [3]; at 33.0 µM 30% | [3]; at 100.0 µM 18% | [4]; at 1.2 µM -1% | [4]; at 3.7 µM -7% | [4]; [13] -26% | [4]; at 11.0 µM -6% | [4]; at 33.0 µM -9% | [4]; [14] 14% | [4]; at 50.0 µM 13.9% | [4]; at 100.0 µM -3% | [5]; at 1.2 µM 0% | [5]; at 3.7 µM -2% | [5]; at 11.0 µM -3% | [5]; at 33.0 µM 0% | [5]; at 100.0 µM 2% | [6]; [13] -27% | [6]; [14] 37% | [6]; at 50.0 µM 67% | [7]; at 1.2 µM -4% | [7]; at 3.7 µM -9% | [7]; at 11.0 µM -6% | [7]; at 33.0 µM -8% | [7]; at 100.0 µM -2% | [8]; [13] -25% | [8]; [14] 58% | [8]; at 50.0 µM 20.1% | [9]; at 1.2 µM 3% | [9]; at 3.7 µM 13% | [9]; [13] -17% | [9]; at 11.0 µM 24% | [9]; at 33.0 µM 21% | [9]; at 50.0 µM 61.3% | [9]; at 100.0 µM 14% | [10]; at 1.2 µM -2% | [10]; at 3.7 µM 0% | [10]; at 11.0 µM -2% | [10]; at 33.0 µM 0% | [10]; at 100.0 µM 1% | [11]; at 1.2 µM -2% | [11]; at 3.7 µM -4% | [11]; at 11.0 µM 0% | [11]; at 33.0 µM -4% | [11]; at 100.0 µM 0% | [12]; at 1.2 µM -2% | [12]; at 3.7 µM -4% | [12]; at 11.0 µM -2%
active: [9]; [14] 73%
